Activity calls are given as the source filed them. Rule for the calls: active = hit-call score of the fitted dose curve at least 0.9, where 1 is the maximum; inactive = score below 0.9.
Experiments:
[1] = read-out: Human Leukocyte Antigen - DR isotype (HLADR), HLA-DRA (gene 3122); experiment: BSK_BE3C_HLADR: BioMAP Diversity Plus: BE3C Assay for Human Leukocyte Antigen - DR isotype (HLADR) Biomarker Activity (AID 2283032); details: primary human bronchial epithelial cells; actives raise or lower the signal
How it was run: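 Primary human bronchial epithelial cells (BE3C); 24 h chemical exposure; HLA-DR by ELISA; bidirectional curve fit vs DMSO baseline.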

[2] = read-out: Interferon-gamma inducible Protein 10 (IP10), CXCL10 (gene 3627); experiment: BSK_BE3C_IP10: BioMAP Diversity Plus: BE3C Assay for Interferon-gamma inducible Protein 10 (IP10) Biomarker Activity (AID 2283034); details: primary human bronchial epithelial cells; actives raise or lower the signal
How it was run: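 ELISA readout of IP-10 in BE3C system: primary human bronchial epithelial cells, 24 h post-dosing; bidirectional curve fit vs DMSO baseline.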

[3] = read-out: Monokine induced gamma interferon (MIG), CXCL9 (gene 4283); experiment: BSK_BE3C_MIG: BioMAP Diversity Plus: BE3C Assay for Monokine induced gamma interferon (MIG) Biomarker Activity (AID 2283035); details: primary human bronchial epithelial cells; actives raise or lower the signal
How it was run: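 Dose cells (human primary bronchial epithelial), incubate 24 h, quantify MIG by ELISA, then fit concentration–response in both directions relative to DMSO control.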

[4] = read-out: Transforming growth factor beta 1 (TGFb1), TGFB1 (gene 7040); experiment: BSK_BE3C_TGFb1: BioMAP Diversity Plus: BE3C Assay for Transforming growth factor beta 1 (TGFb1) Biomarker Activity (AID 2283036); details: primary human bronchial epithelial cells; actives raise or lower the signal
How it was run: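 Read-out: ELISA for TGF-b1 in primary human bronchial epithelial cultures, 24 h post-dose. Bidirectional curve fitting vs DMSO control; gain or loss of signal both scored.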

[5] = read-out: Plasminogen activator inhibitor-1 (PAI1), SERPINE1 (gene 5054); experiment: BSK_BE3C_PAI1: BioMAP Diversity Plus: BE3C Assay for Plasminogen activator inhibitor-1 (PAI1) Biomarker Activity (AID 2283037); details: primary human bronchial epithelial cells; actives raise or lower the signal
How it was run: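 ELISA read-out of PAI-1 from human bronchial epithelial primary cells, 24 h post-dosing; bidirectional curve fit vs DMSO baseline, gain or loss of signal scored.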

[6] = read-out: urokinase plasminogen activator (uPA), PLAU (gene 5328); experiment: BSK_BE3C_uPA: BioMAP Diversity Plus: BE3C Assay for urokinase plasminogen activator (uPA) Biomarker Activity (AID 2283038); details: primary human bronchial epithelial cells; actives raise or lower the signal;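 note: uPA protein level quantified by ELISA in cell cultures; uPA read one day after compound addition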
How it was run: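 Primary human bronchial epithelial cells, uPA measured by ELISA 24 h after dosing. Bidirectional change relative to DMSO; cytotoxicity checked in parallel cultures by sulforhodamine B total-protein staining.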

[7] = read-out: Urokinase-type plasminogen activator receptor (uPAR), PLAUR (gene 5329); experiment: BSK_BE3C_uPAR: BioMAP Diversity Plus: BE3C Assay for Urokinase-type plasminogen activator receptor (uPAR) Biomarker Activity (AID 2283039); details: primary human bronchial epithelial cells; actives raise or lower the signal
How it was run: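 ELISA readout of uPAR on human lung primary bronchial epithelial cells, 24 h post-dosing. Bidirectional curve fit relative to DMSO vehicle baseline; gain or loss of signal both scored.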

[8] = read-out: Interleukin-6 (IL6), IL6 (gene 3569); experiment: BSK_CASM3C_IL6: BioMAP Diversity Plus: CASM3C Assay for Interleukin-6 (IL6) Biomarker Activity for (AID 2283040); details: primary human coronary artery smooth muscle cells; actives raise or lower the signal
[9] = read-out: Tissue plasminogen activator (tPA), PLAT (gene 5327); experiment: BSK_BE3C_tPA: BioMAP Diversity Plus: BE3C Assay for Tissue plasminogen activator (tPA) Biomarker Activity (AID 2283041); details: primary human bronchial epithelial cells; actives raise or lower the signal
How it was run: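 ELISA read-out of tPA on human primary bronchial epithelial cells, 24 h post-dosing; bidirectional fit vs DMSO negative control/baseline.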

[10] = read-out: Interleukin-8 (IL8), CXCL8 (gene 3576); experiment: BSK_CASM3C_IL8: BioMAP Diversity Plus: CASM3C Assay for Interleukin-8 (IL8) Biomarker Activity (AID 2283042); details: primary human coronary artery smooth muscle cells; actives raise or lower the signal;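 note: IL-8 protein level quantified by ELISA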
[11] = read-out: Human Leukocyte Antigen - DR isotype (HLADR), HLA-DRA (gene 3122); experiment: BSK_CASM3C_HLADR: BioMAP Diversity Plus: CASM3C Assay for Human Leukocyte Antigen - DR isotype (HLADR) Biomarker Activity (AID 2283043); details: primary human coronary artery smooth muscle cells; actives raise or lower the signal;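 note: cell-surface HLA-DR protein level quantified by ELISA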
[12] = read-out: Macrophage colony-stimulating factor (MCSF), CSF1 (gene 1435); experiment: BSK_CASM3C_MCSF: BioMAP Diversity Plus: CASM3C Assay for Macrophage colony-stimulating factor (MCSF) Biomarker Activity (AID 2283044); details: primary human coronary artery smooth muscle cells; actives raise or lower the signal;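 note: M-CSF protein amount quantified by ELISA after 24 h exposure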
[13] = read-out: Low-density lipoprotein receptor (LDLR), LDLR (gene 3949); experiment: BSK_CASM3C_LDLR: BioMAP Diversity Plus: CASM3C Assay for Low-density lipoprotein receptor (LDLR) Biomarker Activity (AID 2283045); details: primary human coronary artery smooth muscle cells; actives raise or lower the signal;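 note: LDLR protein level on the cell surface quantified by ELISA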
[14] = read-out: Monocyte Chemoattractant Protein-1 (MCP1), CCL2 (gene 6347); experiment: BSK_CASM3C_MCP1: BioMAP Diversity Plus: CASM3C Assay for Monocyte Chemoattractant Protein-1 (MCP1) Biomarker Activity (AID 2283046); details: primary human coronary artery smooth muscle cells; actives raise or lower the signal;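 note: MCP-1 level quantified by ELISA 24 h after dosing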
[15] = BSK_CASM3C_Proliferation: Cell Proliferation Assessment in the BioMAP Diversity Plus: CASM3C Assay (AID 2283047); details: primary human coronary artery smooth muscle cells;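 note: sulforhodamine B total protein stain as relative cell number at 560 nm; sub-confluent cells exposed 48 h before staining; fitted both ways against DMSO so gain or loss of cell number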
[16] = read-out: Monokine induced gamma interferon (MIG), CXCL9 (gene 4283); experiment: BSK_CASM3C_MIG: BioMAP Diversity Plus: CASM3C Assay for Monokine induced gamma interferon (MIG) Biomarker Activity (AID 2283048); details: primary human coronary artery smooth muscle cells; actives raise or lower the signal;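 note: MIG protein level measured by ELISA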
[17] = read-out: serum amyloid A (SAA), SAA1 (gene 6288); experiment: BSK_CASM3C_SAA: BioMAP Diversity Plus: CASM3C Assay for serum amyloid A (SAA) Biomarker Activity (AID 2283049); details: primary human coronary artery smooth muscle cells; actives raise or lower the signal;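 note: SAA protein level quantified by ELISA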
[18] = BSK_CASM3C_SRB: Viability Assessment in the BioMAP Diversity Plus: CASM3C Assay (AID 2283050); details: primary human coronary artery smooth muscle cells;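 note: total protein by SRB staining as cytotoxicity measure in parallel cultures; cells exposed to compound for 24 h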
[19] = read-out: Thrombomodulin, THBD (gene 7056); experiment: BSK_CASM3C_Thrombomodulin: BioMAP Diversity Plus: CASM3C Assay for Thrombomodulin Biomarker Activity (AID 2283051); details: primary human coronary artery smooth muscle cells; actives raise or lower the signal;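 note: thrombomodulin protein level measured by ELISA 24 h after dosing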

Measured: AC50

CC(C)(C)c1cc([N+](=O)[O-])cc(C(C)(C)C)c1O
inactive: all assays above

CCOC(=O)C(SP(=S)(OC)OC)c1ccccc1 (stereo not drawn)
active: [11] 20000 nM | [12] 20000 nM | [15] 20000 nM | [19] 20000 nM
not listed: [2] | [6]
inactive: all other assays above

Cc1cc(C(C)(C)c2ccc(O)c(C)c2)ccc1O
active: [1] 10000 nM | [2] 10000 nM | [4] 10000 nM | [5] 10000 nM | [7] 3660 nM | [8] 10000 nM | [9] 15200 nM | [11] 17400 nM | [12] 15200 nM | [15] 15700 nM | [17] 17000 nM | [18] 14900 nM | [19] 3010 nM
inactive: [3] | [10] | [13] | [14] | [16]

CC(C)(C)c1ccccc1O
not listed: [2] | [6]
inactive: all other assays above

[Cl][Sn]([c]1ccccc1)([c]1ccccc1)[c]1ccccc1
inactive: [4]
active: [1] 93.4 nM | [2] 93.5 nM | [3] 209 nM | [5] 992 nM | [7] 270 nM | [8] 726 nM | [9] 79.2 nM | [10] 499 nM | [11] 261 nM | [12] 718 nM | [13] 343 nM | [14] 599 nM | [15] 134 nM | [16] 524 nM | [17] 522 nM | [18] 688 nM | [19] 1070 nM

O=C(Cc1ccccc1)OCCc1ccccc1
not listed: [2] | [4]
inactive: all other assays above

N#Cc1cccnc1
not listed: [2] | [6]
inactive: all other assays above

— PubChem BioAssay (EPA / NIEHS)
